Results: PubChem BioAssay AID1851 (National Center for Advancing Translational Sciences (NCATS), 2009)
In all, about 16,000 compounds went through this assay and about 5,700 (36%) were called active. Another 24% or so got no clear call; they are omitted. Calls follow the shape of the dose curve; as a rule, active = well fitted curve in the direction sought with a large enough effect; inconclusive = small, poorly fitted or top-dose-only effect, or effect the other way; inactive = no such curve, though single readings can be large or run the other way. This is one part of the list.

molecular target: Cytochrome P450 1A2 (Homo sapiens) (UniProt P05177); experiment: Cytochrome panel assay with activity outcomes; details: recombinant CYP, pro-luciferin dealkylation, luminescence, p450-cyp1a2; series mostly up to 57.1 µM
% is scaled to controls: 0 for no effect and ±100 for the full control effect.

Sequence of Cytochrome P450 1A2 (Homo sapiens) (P05177 whole entry, looked up): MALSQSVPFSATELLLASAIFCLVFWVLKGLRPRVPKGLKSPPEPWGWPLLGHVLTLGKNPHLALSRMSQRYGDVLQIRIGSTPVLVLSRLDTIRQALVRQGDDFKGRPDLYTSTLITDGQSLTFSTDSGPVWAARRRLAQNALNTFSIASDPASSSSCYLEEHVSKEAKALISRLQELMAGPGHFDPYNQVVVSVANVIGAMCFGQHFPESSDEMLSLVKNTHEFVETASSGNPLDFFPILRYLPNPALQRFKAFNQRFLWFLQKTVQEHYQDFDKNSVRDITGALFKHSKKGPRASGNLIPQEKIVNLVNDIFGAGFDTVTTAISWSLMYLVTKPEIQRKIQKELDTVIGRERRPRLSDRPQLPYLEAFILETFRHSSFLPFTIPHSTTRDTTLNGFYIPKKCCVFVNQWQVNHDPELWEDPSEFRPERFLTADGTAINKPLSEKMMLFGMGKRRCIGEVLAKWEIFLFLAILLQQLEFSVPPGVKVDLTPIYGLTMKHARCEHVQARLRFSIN

SMILES | AC50 | activity, negative = inhibition
COc1ccc(N2CCN(Cc3nc4c(c(=O)[nH]c(=O)n4C)n3CCCc3ccccc3)CC2)cc1 | inactive | –
CC(C)Oc1cccc(C(=O)NC(=S)N2CCN(c3ccc(C(F)(F)F)cc3[N+](=O)[O-])CC2)c1 | inactive | –
O=C(NOC(=O)c1cc(Br)ccc1Cl)c1cccs1 | inactive | –
CCc1ccc(/C=C\C(=O)N2CCc3ccccc3C2)cc1 | 14.1 µM (active) | –
O=c1c(-c2ccccc2)nc2cnc(N3CCOCC3)nc2n1C[C@H]1CCCO1 | 3.16 µM (active) | –
CC[C@H]1CC[C@H]2[C@@H]3CC=C4C[C@H](OC(C)=O)[C@@H](N)C[C@@]4(C)[C@H]3CC[C@@]12C | – | -5.9% [at 11.4 µM] (inactive)
CN1CCN(CCCNC(=O)c2ccc(CSCc3cccc(Cl)c3)o2)CC1 | inactive | –
Cc1nc2cnc(N3CCN(C)CC3)nc2n(Cc2ccc(F)cc2)c1=O | inactive | –
CN1CCN(NC(=O)c2ccccc2F)CC1 | inactive | –
COc1cccc(OC)c1C(=O)NC(=S)N1CCN(c2ccc(C(F)(F)F)cc2[N+](=O)[O-])CC1 | inactive | –
C[N+](C)(C)CCCCCNCC12CC3CC(CC(C3)C1)C2 | inactive | –
O=C(N/N=C/c1ccc(Cl)cc1)Nc1ccccc1 | 10 µM (active) | –
CSc1nc(C2CC2)cc(-c2cccs2)c1C#N | 0.316 µM (active) | –
COc1ccc2c(c1)c(CC(=O)O)c(C)n2Cc1ccc(Cl)cc1 | 31.6 µM (active) | –
COC(Cn1c(C)c(C(C)=O)c(C(C)=O)c1C)OC | inactive | –
Cc1cnc(CNc2ccnc(-c3ccccc3C)n2)cn1 | 12.6 µM (active) | –
CN=C1N[C@H](c2ccccc2)N(c2ccccc2)S1 | 1.26 µM (active) | –
COc1cc(NC(=O)Cc2c(C(=O)O)[nH]c3ccccc23)cc(OC)c1OC | inactive | –
N#Cc1c(NC(=O)CCN2C(=O)c3ccccc3C2=O)oc(-c2ccccc2)c1-c1ccccc1 | 2.24 µM (active) | –
COCCn1c(=O)c(-c2ccccc2)nc2cnc(N(C)C)nc21 | 3.16 µM (active) | –
CCCc1cc2c(n1Cc1cc(F)cc(F)c1)C(C)C1CN(C(=O)c3ccccc3)C(C)(C(=O)OC)C21 (stereo unspecified) | inactive | –
CCN(CC)C(=O)CSc1nnc(C2CCCCC2)o1 | inactive | –
CC(=O)c1sc(NC(=O)C(C)C)nc1C | 10 µM (active) | –

SMILES | AC50 | activity, negative = inhibition
Clc1ccc(SCc2cc(-c3ccccc3)no2)cc1 | 6.31 µM (active) | –
OC[C@H]1NC[C@@H](O)[C@@H](O)[C@H]1O | inactive | –
CCOC(=O)Cn1c(=O)oc2cc(S(=O)(=O)NCCc3ccc(OCC)c(OCC)c3)ccc21 | 12.6 µM (active) | –
CCOc1ccc(C(F)(F)F)cc1NC(C)=O | 0.1 µM (active) | –
C#CCCCO/N=C1/C[C@@H](O)[C@@H](O)[C@@H]2[C@@H]3C(=O)N(Cc4ccccc4)C(=O)[C@H]3CC[C@H]12 | – | 0.662% [at 11.4 µM] (inactive)
CC(=O)Nc1ccc2c(c1)C(=Nc1ccc(C(=O)O)cc1)c1ccccc1-2 | 0.316 µM (active) | –
O=C(NC1(C(F)(F)F)NC(=O)N(Cc2cccnc2)C1=O)c1ccccc1 (stereo unspecified) | 6.31 µM (active) | –
Cc1nc2cccc([N+](=O)[O-])c2n1CCCN(C)C | – | -16.9% [at 11.4 µM] (inactive)
NCc1ccccc1CC(=O)N[C@@H]1C(=O)N2C(C(=O)O)=C(CSc3nnnn3CC(=O)O)CS[C@@H]12 | inactive | –
Cn1cc(-c2nc3cnc(N4CCNCC4)nc3n(-c3ccccc3)c2=O)c2ccccc21 | 15.8 µM (active) | –
O=C(CN1CCN(S(=O)(=O)c2ccccc2)CC1)NC(=O)NCc1ccccc1 | inactive | –
C[C@]1(C2CCCC2)Cc2cc(OCC(=O)O)c(Cl)c(Cl)c2C1=O | inactive | –
COc1cccc(-c2cc(NCc3cccnc3)ncn2)c1 | 0.631 µM (active) | –
COC(=O)c1ccc(NC(=O)N2CCC(O)(c3cccnc3)CC2)cc1 | inactive | –
Cc1ccccc1-c1nccc(NCc2cccnc2)n1 | 0.2 µM (active) | –
Cn1c(=O)c2[nH]c(CS(=O)(=O)Cc3nc4c([nH]3)c(=O)n(C)c(=O)n4C)nc2n(C)c1=O | – | -21.1% [at 2.29 µM] (inactive)
CNC(=O)c1sc(-c2cccnc2)nc1C | 14.1 µM (active) | –
N#CCCn1c(=O)c(-c2ccc(Cl)cc2)nc2cnc(OCc3ccccc3)nc21 | 2 µM (active) | –
O=C(O)c1cc(-c2ccc(-c3ccc(-c4cc(C(=O)O)c5cc(Cl)ccc5n4)cc3)cc2)nc2ccc(Cl)cc12 | – | -18.1% [at 2.29 µM] (inactive)
CCCCNC(=O)C1CC(=O)N(CCC(C)C)C1 (stereo unspecified) | inactive | –
O=C(O)CC[C@@]1(c2ccccc2)NC(=O)NC1=O | – | -11.4% [at 11.4 µM] (inactive)
CCOc1ccc(NC(=S)N(Cc2ccc(N(C)C)cc2)Cc2ccco2)cc1 | 1.26 µM (active) | –
O=C(CC(=O)c1ccncc1)c1ccccc1 | 0.1 µM (active) | –

SMILES | AC50 | activity, negative = inhibition
CC(C)Sc1cc(N2CCOCC2)nc(-c2ccc(Cl)cc2)n1 | 5.62 µM (active) | –
O=C1C2C3C=CC(C3)C2C(=O)N1c1ncn[nH]1 (stereo unspecified) | inactive | –
COc1ccc(CCNC(=O)C2CCN(S(=O)(=O)N3CC(C)CC(C)C3)CC2)cc1OC (stereo unspecified) | inactive | –
CCCCN(Cc1ccccc1)C(=O)c1cnc2n(c1=O)CCS2 | inactive | –
Nc1ccc(S(=O)(=O)Nc2ccc(Cl)nn2)cc1 | – | -7.06% [at 25.6 µM] (inactive)
CSCC[C@H](NC(=O)CC(C)(C)C)c1nc2ccccc2[nH]1 | inactive | –
CN1CCc2c(cc(O)c(O)c2Cl)[C@H](c2cccc(Cl)c2)C1 | inactive | –
CCOC(=O)CSC1=NC(=O)/C(=C\c2ccc(Cl)cc2)S1 | 3.55 µM (active) | –
O=C(c1ccncc1)N1CCC[C@@]2(CCN(c3ncccn3)C2)C1 | inactive | –
CC(C)(C)c1cc(C(=O)O)c(CN2CCCCC2)o1 | inactive | –
CC1=NN(c2ccc(C)cc2C)C(=O)C1C(c1ccccc1)C1C(=O)N(c2ccc(C)cc2C)N=C1C (stereo unspecified) | inactive | –
NC(N)=[N+]1CCc2ccccc2C1 | inactive | –
O=C(Nc1ccccc1)N1CCOCC1 | inactive | –
N=C(N)N1CCc2ccccc2C1 | – | -6.45% [at 25.6 µM] (inactive)
Clc1ccc(-c2cc3ccccc3[nH]2)cc1 | 0.501 µM (active) | –
COc1cccc(/C=N/NC(=O)C(=O)NCc2cccnc2)c1 | inactive | –
CCCCN1C(=O)NC(NC(=O)c2ccco2)(C(F)(F)F)C1=O (stereo unspecified) | inactive | –
NC(=O)CNCCC(c1ccccc1)c1ccccc1 | inactive | –
Cc1ccc(C(C)C)n1C(=O)OC(C)(C)C | – | 6.74% [at 11.4 µM] (inactive)
CC(=O)NCCNc1ncnc2ccc(-c3ccc4c(c3)OCO4)cc12 | 0.501 µM (active) | –
S=C(NCc1ccco1)N1CCN(C(c2ccccc2)c2ccccc2)CC1 | inactive | –
CC(C)NC(=O)C(C)n1cccc1C(=O)c1ccccc1 (stereo unspecified) | 25.1 µM (active) | –
CN(C)C(=O)c1ccc(-c2ccc3ncnc(N(C)C)c3c2)cc1 | 20 µM (active) | –

SMILES | AC50 | activity, negative = inhibition
COc1ccc(N(C)C(=O)c2ccc3nc(-c4ccccc4)c(-c4ccccc4)nc3c2)cc1 | inactive | –
c1ccc(CNc2ncnc3ccc(-c4cccnc4)cc23)cc1 | 0.126 µM (active) | –
CN(C)c1cc(-c2cccc(NS(C)(=O)=O)c2)ncn1 | 1.26 µM (active) | –
Cc1noc(NS(=O)(=O)c2ccc(N/C=C\C(=O)c3ccc4c(c3)OCO4)cc2)c1C | inactive | –
C[C@]1(OC(=O)/C=C\c2ccccc2)C[C@@H](O)[C@@]2(O)C=CO[C@@H](O[C@H]3O[C@@H](CO)[C@@H](O)[C@@H](O)[C@@H]3O)[C@H]21 | inactive | –
N#Cc1ccccc1-c1ccc2ncnc(NC3CC3)c2c1 | 0.1 µM (active) | –
NNc1nncc2ccccc12 | 1 µM (active) | –
CCOc1cc(CNc2ccc(OC)cc2)cc(Br)c1OCC(=O)NC(C)(C)C | 11.2 µM (active) | –
OC(CCN1CCCCC1)(c1ccccc1)c1ccccc1 | inactive | –
Cc1cc(Cl)ccc1Oc1ncnc2oc(-c3ccccc3)cc12 | 3.16 µM (active) | –
Cc1ccccc1-c1nccc(NCc2cccs2)n1 | 0.501 µM (active) | –
c1ccc2c(NC3CC3)nc(-c3ccoc3)nc2c1 | 0.316 µM (active) | –
COc1cccc(CNC(=O)C2CCN(S(=O)(=O)N3CCCCC3)CC2)c1 | inactive | –
COCCn1c(=O)cnc2cnc(Oc3ccccc3)nc21 | 15.8 µM (active) | –
Nc1nc(N)c2[nH]cnc2n1 (tested in a mixture with another compound) | – | -5.45% [at 2.29 µM] (inactive)
Cc1cc2ccccc2c[n+]1CC(O)C[n+]1cc2ccccc2cc1C | – | -17.4% [at 11.4 µM] (inactive)
CN(C)CCO[C@@H](c1ccc(Cl)cc1)c1ccccn1 | – | -0.205% [at 25.6 µM] (inactive)
CCOC(=O)N/N=C(/C)c1ccc([N+](=O)[O-])o1 | 12.6 µM (active) | –
CN1CCN(c2ncc3nc(-c4cccs4)c(=O)n(-c4ccccc4)c3n2)CC1 | 3.16 µM (active) | –
CN1CCN(c2ncc3nc(-c4cn(C)c5ccccc45)c(=O)n(CCc4ccccc4)c3n2)CC1 | inactive | –
O=C(c1ccccc1)[C@H](Nc1ccc2ccccc2c1)c1ccccc1 | 0.794 µM (active) | –
Cc1ccc2nc(NC(=O)COC(=O)CSc3nc(C)cc(C)n3)sc2c1 | 0.891 µM (active) | –
